Source: PubChem BioAssay (Emory University Molecular Libraries Screening Center)
14-3-3g Raf – alters human 14-3-3 gamma binding to Raf peptide. P61981. FP, 14-3-3gamma / TMR-pS259-Raf peptide binding. inhibition, % at 40 µM. 0.19% of 160,000 active; in the data active means inhibition above about 30%;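 further: 0% = protein plus tracer without compound and 100% = blank with tracer alone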
Target sequence (P61981 whole entry, looked up): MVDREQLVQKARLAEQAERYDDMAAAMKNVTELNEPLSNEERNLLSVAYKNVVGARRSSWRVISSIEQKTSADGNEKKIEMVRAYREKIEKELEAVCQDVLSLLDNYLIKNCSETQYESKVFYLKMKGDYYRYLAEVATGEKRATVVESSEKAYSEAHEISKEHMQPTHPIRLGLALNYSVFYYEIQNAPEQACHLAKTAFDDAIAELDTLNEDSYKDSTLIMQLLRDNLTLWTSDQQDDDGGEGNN
* hit, by the source's call; + = active, no number; ! = a repeat was not active. Many of the other results were omitted from the sample, so hits are more common in it than they were.

SMILES	14-3-3g Raf
O=C(NCc1ccccn1)C1CCN(S(=O)(=O)c2cccs2)CC1	7.9
CC(=O)N1CCC2(CC1)CC(=O)c1cc(OCC(=O)NCc3ccccn3)ccc1O2	102.6*
O=C(CCNC(=O)c1ccc(Br)o1)NCc1ccccc1Cl	0.7
C=CCSc1nnc2c(n1)OC(c1ccncc1)Nc1ccc(Br)cc1-2 (centres undefined)	-25.2
Cc1ccc2cc3cc(C(=O)N4CCN(c5cccc(C)c5C)CC4)oc3nc2c1	57.1*
O=C1c2cccc3c(NCCCO)ccc(c23)C(=O)N1CCCO	+
CCCOC(=O)CSc1ncnc2sc(C)c(C)c12	-18.4
O=[N+]([O-])c1ccc(N2CCCC2)c(S(=O)(=O)N2CCOCC2)c1	-4.5
CCSc1nnc2c(n1)OC(c1ccc(C)cc1)Nc1ccccc1-2 (centres undefined)	5.1
CN1CCN(c2ccc([N+](=O)[O-])cc2S(=O)(=O)N2CCCC2)CC1	38.7*
CC1=C(C(=O)OCc2ccccc2)C(c2cccc(Cl)c2)NC(=O)N1 (centres undefined)	1.4
CC(C)(C)n1cnc2cc(NCc3ccncc3)ccc21	6.2
C=CCSc1nnc2c(n1)OC(c1cccnc1)Nc1ccccc1-2 (centres undefined)	-17.2
O=S(=O)(NCc1ccc2c(c1)OCO2)c1cccc2nonc12	-10.6
CCOC(=O)c1nn(-c2ccc(Cl)cc2)c(=O)c2c(NC(=O)c3cccc(OC)c3OC)scc12	-1.8
Cc1csc(NC(=O)CSc2nc(-c3ccc(F)cc3)cc(-c3ccccc3)c2C#N)n1	-10.7
COC(=O)c1ccc(NC(=O)C2CC(=O)N(C)C(=Nc3ccc4c(c3)OCO4)S2)cc1 (centres undefined)	-13.9
CC(C)C1=CC23CCC4C(C)(C(=O)O)CCCC4(C)C2CC1C1C(=O)N(c2cccc([N+](=O)[O-])c2)C(=O)C13 (centres undefined)	-23.5
O=C(O)C1C2CCC(C2)C1C(=O)N1CCN(c2ccccc2F)CC1 (centres undefined)	43.5*
COc1cc(SC)ccc1C(=O)NC1CCCCCCC1	-8.7
CCOC(=O)c1c(C)oc2ccc(NS(=O)(=O)c3cc(C)c(C)cc3C)cc12	-11.7
O=C1c2cccc3c(NCCO)ccc(c23)C(=O)N1CCO	8.5
CC(=O)c1ccc(N2CCN(C(=O)Cc3c(C(=O)O)[nH]c4ccc(Cl)cc34)CC2)cc1	-27.7
CCN1CCN(C(=O)c2cn(CC)c3ccc(S(=O)(=O)N4CCCC4)cc3c2=O)CC1	-1.2
O=C(NCc1ccccn1)C1CCN(S(=O)(=O)c2cnc[nH]2)CC1	58.7*!
SMILES	14-3-3g Raf
C=CCn1c(=N)c(C(=O)NC(C)c2ccccc2)cc2c(=O)n3cccc(C)c3nc21 (centres undefined)	-13.7
C=CCOC(=O)C1=C(C)NC2=C(C(=O)CCC2)C1c1cccc(Cl)c1 (centres undefined)	-2.3
COc1ccc(N2C(=O)C3C4C=CC(C4)C3C2=O)cc1Cl (centres undefined)	-0.2
CC(C)(C)c1ccc(OCCNS(=O)(=O)c2ccccc2[N+](=O)[O-])cc1	-1.3
NC(=O)C1CCN(C(=O)c2ccc3c(=O)n(Cc4ccco4)c(SCc4ccc(F)cc4)nc3c2)CC1	0.5
CC1(C)C(N(O)C(=O)Nc2ccccc2)N(c2cccc(Cl)c2)C(=O)N1O (centres undefined)	-5.9
COc1ccc(Nc2nc(-c3c(C)nc4ccccn34)cs2)cc1	-0.3
COc1cccc(C2C(C(=O)Nc3ccccn3)=C(C)NC3=C2C(=O)CC(C)(C)C3)c1OC (centres undefined)	-12.9
CC(OC(=O)c1cc(-c2cccs2)nc2ccccc12)C(=O)c1ccccc1 (centres undefined)	0.6
CCc1ccc(O)c(N=Cc2cccc(C)c2O)c1	-20.2
Cc1ccc(CNC(=O)CCCn2c(=O)c3sccc3n(Cc3ccccc3Cl)c2=O)cc1	-1.6
CCOC(=O)c1ccc(NC(=O)CN2CCCCC2)cc1	30.5*
Cc1ccc2nc(-c3ccc(OC(=O)c4ccc(Br)o4)cc3)sc2c1	-11.4
CCCOc1ccc(C2NC(=O)NC(C)=C2C(=O)OCCSC)cc1 (centres undefined)	0.5
CCOc1ccc(S(=O)(=O)N=C2C=C(Nc3ccc(OC)cc3)C(=O)c3ccccc32)cc1	-3.1
Cc1cccc(Nc2ccc3noc4c3c2C(=O)c2ccccc2-4)c1	-126.0
CCOC(=O)C1=C(C)NC2=C(C(=O)C(C(=O)OC)C(C)C2)C1c1ccc(OC(C)=O)cc1 (centres undefined)	1.9
CC(=O)N1CCc2c(sc(NC(=O)c3ccc(S(=O)(=O)N4CCCCCC4)cc3)c2C(N)=O)C1	-219.1
CCCCOc1ccc(NC2=C(N3CCOCC3)C(=O)c3ccccc3C2=O)cc1	1.0
Cc1ccc(C)c(Nc2c([N+](=O)[O-])ccc3nonc23)c1	-13.3
COc1ccc(NC(=O)c2ccc(-c3ccc([N+](=O)[O-])cc3)o2)c(OC)c1	-5.5
Cc1cccc(C2C=C(c3ccc(Cl)cc3)Nc3nnnn32)c1 (centres undefined)	-19.8
CCCSc1nnc(Cc2cc(=O)[nH]c(=O)[nH]2)n1-c1ccc(Cl)cc1	-5.4
CCCSc1nnc2c(n1)OC(c1cc3c(cc1Cl)OCO3)Nc1ccccc1-2 (centres undefined)	-49.5
CC(C)C1=CC23CCC4C(C)(C(=O)O)CCCC4(C)C2CC1C1C(=O)OC(=O)C13 (centres undefined)	47.0*
SMILES	14-3-3g Raf
CN1c2ccccc2C(C)(C)C12C=Nc1c(ccc3ccccc13)O2 (centres undefined)	83.9*
O=C1c2cccc3c(N4CCCC4)ccc(c23)C(=O)N1c1ccccc1	-24.4
CCOc1ccccc1-n1cnc2cc(C(=O)NCc3ccco3)ccc21	-13.9
Cc1ccc(C)c(NC(=O)C2(C)CC3c4ccccc4C2c2ccccc23)c1 (centres undefined)	2.5
CC1CC(=O)N(c2ccc(N(C)Cc3ccccc3)c([N+](=O)[O-])c2)C1=O (centres undefined)	-3.8
CCOC(=O)c1cnc2c(C#N)cnn2c1C	140.9*
CCOc1ccccc1-n1cnc2cc(C(=O)O)ccc21	57.2*
CC1CCCC(NC(=O)c2ccc3c(=O)n(Cc4ccccc4)c(=S)[nH]c3c2)C1C (centres undefined)	-3.1
COc1ccc(/C(O)=C2\C(=O)C(=O)N(CCCn3ccnc3)C2c2ccccc2F)cc1 (centres undefined)	36.7*
CCOc1ccccc1C(=O)Nc1sc2c(c1C(=O)OC(C)C)CCCC2	-5.7
Cc1ccc2cc3cc(C(=O)NC4CC4)oc3nc2c1	36.2*
O=C(Nc1cccc(-c2nc3ccc(NC(=O)c4ccccc4)cc3o2)c1)c1ccccc1	-300.0
O=C(CCN1CCN(S(=O)(=O)c2ccc(Br)cc2)CC1)Nc1ccc(F)cc1	-8.4
Cc1ccc(-c2ccccc2)n1-c1ccc(O)c(C(=O)O)c1	-39.0
Cc1ccc2cc3cc(C(=O)NC4CCN(Cc5ccccc5)CC4)oc3nc2c1	-13.2
O=C(C1=C(O)C(=O)N(c2nncs2)C1c1cccc(Br)c1)c1cccs1 (centres undefined)	83.9*
CC1=CC(C)(C)N(C(=O)CN2C(=O)c3ccccc3C2=O)c2cc(C)ccc21	-10.4
O=C(NCc1cccs1)c1ccc2c(c1)N(Cc1ccccc1Cl)C(=O)CS2	-7.7
O=c1[nH]c(SCc2ccccc2)nc2c1cnn2-c1ccccc1	28.0
O=C(COc1ccc(Cl)cc1)Nc1c[nH]c(=O)[nH]c1=O	-0.1
